Experimental data reported in PubChem BioAssay AID1159580 (chemical genetic matrix, 2015).
Screen size: about 5,500 compounds; about 2,000 (36%) were called active. Roughly 18% stayed inconclusive and do not appear here. Cut-off read from the data, not from the text of the source: active = normalized growth mostly below about 0.91 (no sharp cut-off); inconclusive = no clear call, values can overlap the other calls; inactive = mostly above about 0.92. This is one part of the list.

Assay: chemical genetic growth profiling, strain panel (AID 1159580);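 note: tested at 20 µM; growth read once vehicle control cultures reached saturation at 30 °C; 1 = growth at the plate median or of vehicle wells; lower values mean less growth of the strain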
Settings: growth OD

Measured: normalized growth

COc1ccc([C@@H]2CC(=O)c3c(O)cc(O)cc3O2)cc1O
inactive: S. cerevisiae deletion strains, locus YJR043C, strain POL32, stronger effect = lower value 0.966 | S. cerevisiae deletion strains, locus YJR066W, strain TOR1, stronger effect = lower value 0.95 | S. cerevisiae deletion strains, locus YJR075W, strain HOC1, stronger effect = lower value 1.03 | S. cerevisiae deletion strains, locus YKL009W, strain mrt4, stronger effect = lower value 1.01 | S. cerevisiae deletion strains, locus YKL068W, stronger effect = lower value 0.998 | S. cerevisiae deletion strains, locus YKL085W, strain MDH1 (second series), stronger effect = lower value 0.99 | S. cerevisiae deletion strains, locus YKL085W, strain MDH1, stronger effect = lower value 0.99 | S. cerevisiae deletion strains, locus YKL160W, strain elf1, stronger effect = lower value 0.954 | S. cerevisiae deletion strains, locus YKR001C, strain vps1, stronger effect = lower value 1 | S. cerevisiae deletion strains, locus YKR026C, strain gcn3, stronger effect = lower value 0.982 | S. cerevisiae deletion strains, locus YKR091W, strain srl3, stronger effect = lower value 0.973 | S. cerevisiae deletion strains, locus YLL001W, strain dnm1, stronger effect = lower value 0.947 | S. cerevisiae deletion strains, locus YLL026W, stronger effect = lower value 0.993 | S. cerevisiae deletion strains, locus YLL041C, strain sdh2, stronger effect = lower value 0.982 | S. cerevisiae deletion strains, locus YLR027C, strain aat2, stronger effect = lower value 1 | S. cerevisiae deletion strains, locus YLR039C, strain RIC1, stronger effect = lower value 1.06 | S. cerevisiae deletion strains, locus YLR058C, strain SHM2, stronger effect = lower value 1.01 | S. cerevisiae deletion strains, locus YLR102C, strain apc9, stronger effect = lower value 1.01 | S. cerevisiae deletion strains, locus YLR113W, strain HOG1, stronger effect = lower value 1.02 | S. cerevisiae deletion strains, locus YLR221C, strain rsa3, stronger effect = lower value 0.959 | S. cerevisiae deletion strains, locus YLR258W, strain gsy2, stronger effect = lower value 0.977 | S. cerevisiae deletion strains, locus YLR262C, strain YPT6 (second series), stronger effect = lower value 0.972 | S. cerevisiae deletion strains, locus YLR262C, strain YPT6, stronger effect = lower value 1.03 | S. cerevisiae deletion strains, locus YLR268W, strain sec22, stronger effect = lower value 1.06 | S. cerevisiae deletion strains, locus YLR320W, strain mms22, stronger effect = lower value 0.93 | S. cerevisiae deletion strains, locus YLR330W, strain CHS5, stronger effect = lower value 1.01 | S. cerevisiae deletion strains, locus YLR342W, strain FKS1 (second series), stronger effect = lower value 0.979 | S. cerevisiae deletion strains, locus YLR342W, strain FKS1, stronger effect = lower value 0.976 | S. cerevisiae deletion strains, locus YLR357W, strain rsc2, stronger effect = lower value 0.953 | S. cerevisiae deletion strains, locus YLR370C, strain arc18, stronger effect = lower value 0.97 | S. cerevisiae deletion strains, locus YLR371W, strain rom2, stronger effect = lower value 1.01 | S. cerevisiae deletion strains, locus YLR384C, strain iki3, stronger effect = lower value 0.972 | S. cerevisiae deletion strains, locus YLR418C, strain cdc73, stronger effect = lower value 0.937 | S. cerevisiae deletion strains, locus YML016C, strain PPZ1, stronger effect = lower value 1 | S. cerevisiae deletion strains, locus YML032C, strain rad52, stronger effect = lower value 0.991 | S. cerevisiae deletion strains, locus YML120C, strain ndi1, stronger effect = lower value 0.974 | S. cerevisiae deletion strains, locus YML124C, strain tub3, stronger effect = lower value 1.01 | S. cerevisiae deletion strains, locus YMR058W, strain fet3, stronger effect = lower value 0.969 | S. cerevisiae deletion strains, locus YMR078C, strain ctf18, stronger effect = lower value 1.01 | S. cerevisiae deletion strains, locus YMR125W, strain sto1, stronger effect = lower value 0.96 | S. cerevisiae deletion strains, locus YMR129W, stronger effect = lower value 0.988 | S. cerevisiae deletion strains, locus YMR205C, strain PFK2, stronger effect = lower value 0.952 | S. cerevisiae deletion strains, locus YMR223W, strain ubp8, stronger effect = lower value 0.978 | S. cerevisiae deletion strains, locus YMR231W, strain pep5, stronger effect = lower value 0.98 | S. cerevisiae deletion strains, locus YMR263W, strain SAP30, stronger effect = lower value 1.03 | S. cerevisiae deletion strains, locus YMR307W, strain GAS1, stronger effect = lower value 0.952 | S. cerevisiae deletion strains, locus YNL067W, strain RPL9B, stronger effect = lower value 1.03 | S. cerevisiae deletion strains, locus YNL071W, strain lat1, stronger effect = lower value 0.979 | S. cerevisiae deletion strains, locus YNL183C, strain NPR1, stronger effect = lower value 0.944 | S. cerevisiae deletion strains, locus YNL209W, strain ssb2, stronger effect = lower value 0.986 | S. cerevisiae deletion strains, locus YNL233W, strain BNI4, stronger effect = lower value 1 | S. cerevisiae deletion strains, locus YNL248C, strain rpa49, stronger effect = lower value 0.97 | S. cerevisiae deletion strains, locus YNL250W, strain rad50, stronger effect = lower value 1.02 | S. cerevisiae deletion strains, locus YNL271C, strain bni1, stronger effect = lower value 1.01 | S. cerevisiae deletion strains, locus YNL298W, strain CLA4, stronger effect = lower value 1.02 | S. cerevisiae deletion strains, locus YNL307C, strain MCK1, stronger effect = lower value 1.01 | S. cerevisiae deletion strains, locus YNL322C, strain KRE1 (second series), stronger effect = lower value 0.987 | S. cerevisiae deletion strains, locus YNR049C, strain mso1, stronger effect = lower value 0.973 | S. cerevisiae deletion strains, locus YNR052C, strain pop2, stronger effect = lower value 1.02 | S. cerevisiae deletion strains, locus YOL012C, strain htz1 1.12 | S. cerevisiae deletion strains, locus YOL147C, strain pex11, stronger effect = lower value 0.998 | S. cerevisiae deletion strains, locus YOR001W, strain rrp6, stronger effect = lower value 0.988 | S. cerevisiae deletion strains, locus YOR061W, strain CKA2, stronger effect = lower value 1 | S. cerevisiae deletion strains, locus YOR069W, strain VPS5, stronger effect = lower value 1 | S. cerevisiae deletion strains, locus YOR070C, strain gyp1, stronger effect = lower value 0.975 | S. cerevisiae deletion strains, locus YOR080W, strain dia2, stronger effect = lower value 0.979 | S. cerevisiae deletion strains, locus YOR083W, strain WHI5, stronger effect = lower value 0.934 | S. cerevisiae deletion strains, locus YOR106W, strain vam3, stronger effect = lower value 0.946 | S. cerevisiae deletion strains, locus YOR136W, strain idh2, stronger effect = lower value 1.01 | S. cerevisiae deletion strains, locus YOR144C, strain elg1, stronger effect = lower value 0.999 | S. cerevisiae deletion strains, locus YOR184W, strain ser1, stronger effect = lower value 0.986 | S. cerevisiae deletion strains, locus YOR231W, strain MKK1, stronger effect = lower value 1.02 | S. cerevisiae deletion strains, locus YOR265W, strain rbl2, stronger effect = lower value 0.983 | S. cerevisiae deletion strains, locus YOR270C, strain vph1, stronger effect = lower value 0.933 | S. cerevisiae deletion strains, locus YOR290C, strain snf2, stronger effect = lower value 0.924 | S. cerevisiae deletion strains, locus YOR316C, strain cot1, stronger effect = lower value 1 | S. cerevisiae deletion strains, locus YPL051W, strain arl3, stronger effect = lower value 0.967 | S. cerevisiae deletion strains, locus YPL055C, strain LGE1, stronger effect = lower value 1.02 | S. cerevisiae deletion strains, locus YPL078C, strain atp4, stronger effect = lower value 0.952 | S. cerevisiae deletion strains, locus YPL106C, strain sse1, stronger effect = lower value 0.965 | S. cerevisiae deletion strains, locus YPL240C, strain hsp82, stronger effect = lower value 0.997 | S. cerevisiae deletion strains, locus YPL256C, strain CLN2, stronger effect = lower value 1.03 | S. cerevisiae deletion strains, locus YPR119W, strain clb2, stronger effect = lower value 1.01 | S. cerevisiae deletion strains, locus YPR141C, strain kar3, stronger effect = lower value 1.01 | S. cerevisiae deletion strains, locus YPR163C, strain tif3, stronger effect = lower value 1.01 | S. cerevisiae deletion strains, locus YPR167C, strain met16, stronger effect = lower value 1 | S. cerevisiae deletion strains, strain wtn01, stronger effect = lower value 1.03 | S. cerevisiae strains, strain wild type, stronger effect = lower value 1.01
